Consider 5 compounds from PubChem BioAssay.

SMILES strings stand for the structures. Active and inactive are the calls of the source.

A short description of test [1]: small molecules captured by biotinylated probe aFSTL3 – biochemical, small-molecule microarray, fluorescence 635/667, stem cell growth factor project, primary screen (AID 1064).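 Also: measures binding of the biotinylated anti-FSTL3 antibody to printed compounds.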 The settings on record: higher = more signal.
Test [2] can be described thus: binders from COS7 lysate, DM2A8 probe, primary screen, torsin A project, cell lysate, small-molecule microarray, fluorescence 635/667 (AID 1065). As to conditions: higher = more signal, COS7 lysate expressing mutant human TOR1A.
Test [3] is described as follows: small molecules captured by biotinylated probe aFGF2 – biochemical, small-molecule microarray, fluorescence 635/667, stem cell growth factor project, primary screen (AID 1067).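 Also: measures binding of biotinylated aFGF2 protein to printed compounds on slides; z-score merges feature fluorescence and signal-to-noise across triplicate slides.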 As to conditions: higher = more signal.
Test [4] can be described thus: small molecules captured by biotinylated probe aFGF10 – biochemical, small-molecule microarray, fluorescence 635/667, stem cell growth factor project, primary screen (AID 1071).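 Also: score merges 667 nm spot intensity and signal to noise from triplicate slides.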 The settings on record: higher = more signal.
The target of test [5] is Neurogenic locus notch homolog protein 2 (Homo sapiens) (UniProt Q04721). As to the kind of experiment: small molecules binding Notch2 protein – biochemical, small-molecule microarray, 635 nm fluorescence, stem cell growth factors, primary screen (AID 1073). As to conditions: higher = more signal.
Chain of Neurogenic locus notch homolog protein 2 (Homo sapiens) (Q04721 whole entry, looked up, canonical isoform): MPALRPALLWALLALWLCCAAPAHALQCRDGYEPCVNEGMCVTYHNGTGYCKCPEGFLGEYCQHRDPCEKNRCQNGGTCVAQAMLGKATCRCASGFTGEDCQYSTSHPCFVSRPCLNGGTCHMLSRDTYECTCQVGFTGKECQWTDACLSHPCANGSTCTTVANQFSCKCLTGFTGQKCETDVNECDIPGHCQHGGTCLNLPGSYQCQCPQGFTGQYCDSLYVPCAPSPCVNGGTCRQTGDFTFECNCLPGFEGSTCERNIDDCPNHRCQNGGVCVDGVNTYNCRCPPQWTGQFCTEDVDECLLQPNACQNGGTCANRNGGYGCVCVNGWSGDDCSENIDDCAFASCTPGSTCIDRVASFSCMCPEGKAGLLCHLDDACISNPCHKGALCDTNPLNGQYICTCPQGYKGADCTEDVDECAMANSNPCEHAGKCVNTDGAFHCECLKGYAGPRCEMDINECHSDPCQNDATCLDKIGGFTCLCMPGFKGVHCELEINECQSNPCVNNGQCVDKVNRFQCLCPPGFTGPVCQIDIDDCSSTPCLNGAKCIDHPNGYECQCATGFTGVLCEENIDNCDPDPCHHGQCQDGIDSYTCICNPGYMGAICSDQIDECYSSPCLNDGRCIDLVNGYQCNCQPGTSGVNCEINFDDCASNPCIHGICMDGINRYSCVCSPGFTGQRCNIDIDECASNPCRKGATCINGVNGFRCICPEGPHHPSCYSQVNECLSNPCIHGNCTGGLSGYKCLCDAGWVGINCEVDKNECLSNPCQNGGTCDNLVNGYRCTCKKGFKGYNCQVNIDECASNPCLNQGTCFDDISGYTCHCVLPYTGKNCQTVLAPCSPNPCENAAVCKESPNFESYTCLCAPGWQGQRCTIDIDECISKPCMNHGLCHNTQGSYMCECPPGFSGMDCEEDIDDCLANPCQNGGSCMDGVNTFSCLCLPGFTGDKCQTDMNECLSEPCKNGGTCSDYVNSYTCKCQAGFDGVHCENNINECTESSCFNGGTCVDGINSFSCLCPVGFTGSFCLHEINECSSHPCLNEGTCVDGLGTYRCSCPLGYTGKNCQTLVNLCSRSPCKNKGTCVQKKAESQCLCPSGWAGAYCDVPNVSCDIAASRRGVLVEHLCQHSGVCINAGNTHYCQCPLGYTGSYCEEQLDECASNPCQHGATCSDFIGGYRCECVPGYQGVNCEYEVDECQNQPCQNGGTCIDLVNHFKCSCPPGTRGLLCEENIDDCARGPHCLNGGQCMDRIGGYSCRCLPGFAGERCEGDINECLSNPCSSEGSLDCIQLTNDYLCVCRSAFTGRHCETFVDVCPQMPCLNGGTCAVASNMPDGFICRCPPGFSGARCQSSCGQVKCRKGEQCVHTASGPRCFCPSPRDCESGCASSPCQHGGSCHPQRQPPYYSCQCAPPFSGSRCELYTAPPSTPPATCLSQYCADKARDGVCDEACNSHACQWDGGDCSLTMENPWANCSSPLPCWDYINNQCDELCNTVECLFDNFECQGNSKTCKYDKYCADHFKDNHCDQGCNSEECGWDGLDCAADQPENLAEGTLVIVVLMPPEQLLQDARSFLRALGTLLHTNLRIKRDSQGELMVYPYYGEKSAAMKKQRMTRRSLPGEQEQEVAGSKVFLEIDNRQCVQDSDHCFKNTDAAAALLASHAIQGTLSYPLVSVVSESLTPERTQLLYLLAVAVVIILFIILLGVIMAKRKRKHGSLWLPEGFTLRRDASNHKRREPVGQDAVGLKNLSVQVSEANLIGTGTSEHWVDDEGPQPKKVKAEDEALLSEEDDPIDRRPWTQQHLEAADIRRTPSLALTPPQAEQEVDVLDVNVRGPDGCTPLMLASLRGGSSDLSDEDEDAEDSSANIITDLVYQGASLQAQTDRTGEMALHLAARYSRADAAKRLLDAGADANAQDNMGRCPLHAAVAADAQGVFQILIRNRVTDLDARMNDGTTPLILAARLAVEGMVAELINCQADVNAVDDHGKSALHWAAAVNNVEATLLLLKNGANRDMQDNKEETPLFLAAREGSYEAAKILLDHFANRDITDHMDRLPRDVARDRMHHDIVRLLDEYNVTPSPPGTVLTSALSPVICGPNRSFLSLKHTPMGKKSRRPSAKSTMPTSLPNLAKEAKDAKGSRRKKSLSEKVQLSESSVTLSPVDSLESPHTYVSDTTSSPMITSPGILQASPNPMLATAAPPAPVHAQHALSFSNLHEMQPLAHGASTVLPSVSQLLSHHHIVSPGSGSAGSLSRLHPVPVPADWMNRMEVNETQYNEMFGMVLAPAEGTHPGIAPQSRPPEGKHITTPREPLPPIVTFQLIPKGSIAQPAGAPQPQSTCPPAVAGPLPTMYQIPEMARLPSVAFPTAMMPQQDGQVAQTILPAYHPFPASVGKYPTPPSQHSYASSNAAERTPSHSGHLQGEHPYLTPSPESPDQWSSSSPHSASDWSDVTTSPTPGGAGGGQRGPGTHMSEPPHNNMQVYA
Test [6] has as its target Pro-neuregulin-1, membrane-bound isoform (Homo sapiens) (UniProt Q02297). As to the kind of experiment: small molecules binding neuregulin-1 protein – biochemical, small-molecule microarray, fluorescence 635/667, psychiatric disease protein project, primary screen (AID 1075).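 Also: score combines 667 nm spot fluorescence with signal to noise.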 As to conditions: NRG1 binding, 635 nm fluorescence, higher = more signal.
For test [7], the system named is Neuregulin-1 EGF-like domain. As to the kind of experiment: small molecules binding NRG1 EGF domain – biochemical, small-molecule microarray, 635 nm fluorescence, primary screen (AID 1081).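 Also: binding of the protein to compounds printed on small-molecule microarray slides.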 As to conditions: higher = more signal.
Test [8] can be described thus: FRG1 expression reporter modulators in myotubes – cell-based, C2C12 myotubes, firefly/Renilla luciferase, luminescence, FRG1 inhibition for FSHD, primary screen (AID 1084). The settings on record: FRG1 promoter luciferase, higher = more signal, called active from +8 up or from −8 down.
The nature of test [9]: small molecules captured by biotinylated probe aFST – biochemical, small-molecule microarray, fluorescence 635/667, stem cell growth factor project, primary screen (AID 1086).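 Also: score merges 667 nm fluorescence with signal-to-noise of each printed compound spot.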 As to conditions: higher = more signal.
Test [10] in a line: binders of probe aHhip on microarray, primary screen, stem cell growth factor project, biochemical, small-molecule microarray, fluorescence 635/667 (AID 1087).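 Also: score merges spot fluorescence at 667nm with spot signal to noise ratio.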 As to conditions: higher = more signal.
Test [11] concerns PRMT1 (protein arginine N-methyltransferase 1). As to the kind of experiment: small molecules binding arginine methyltransferase PRMT1 – biochemical, small-molecule microarray, 635 nm fluorescence, primary screen (AID 1088).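 Also: binding of Prmt1 protein to compounds spotted on small-molecule microarray slides.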 The settings on record: higher = more signal.
Test [12] is described as follows: growth effects on S. cerevisiae YJM789 – YJM789 clinical isolate, OD600, 24 h, basal, primary screen (AID 1089).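 Also: growth of clinical yeast isolate S. cerevisiae YJM 789 seeded 1000 cells per well; test concentration not given here.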 The settings on record: higher = more signal, called active from +8 up or from −8 down.
Test [13] can be described thus: S. pombe growth modifiers, basal conditions – strain 972, OD600, 24 h, no modulator, primary screen (AID 1090).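 Also: basal condition with compound alone and no growth modifier present; test concentration not given here.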 As to conditions: S. pombe 972 growth, higher = more signal, called active from +8 up or from −8 down.
A short description of test [14]: budding yeast growth modifiers under rapamycin – strain BY4716, OD600, 96 h, primary screen (AID 1091). Also: test concentration not given here. The settings on record: S. cerevisiae BY4716 + rapamycin, higher = more signal, called active from +8 up or from −8 down.
In test [15] the target is Torsin-1A-interacting protein 2 (Homo sapiens) (UniProt Q8NFQ8). Kind of test: small molecules binding lysate-expressed LULL1 – cell lysate, human LULL1 lysate, 635/667 nm fluorescence, primary screen (AID 1092).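 Also: probe is lysate of COS7 cells overexpressing human LULL1; score merges per-feature 667 nm fluorescence with signal-to-noise.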 As to conditions: small-molecule microarray, hLULL1 lysate binding, 635 nm fluorescence; higher = more signal.
Chain of Torsin-1A-interacting protein 2 (Homo sapiens) (Q8NFQ8 whole entry, looked up): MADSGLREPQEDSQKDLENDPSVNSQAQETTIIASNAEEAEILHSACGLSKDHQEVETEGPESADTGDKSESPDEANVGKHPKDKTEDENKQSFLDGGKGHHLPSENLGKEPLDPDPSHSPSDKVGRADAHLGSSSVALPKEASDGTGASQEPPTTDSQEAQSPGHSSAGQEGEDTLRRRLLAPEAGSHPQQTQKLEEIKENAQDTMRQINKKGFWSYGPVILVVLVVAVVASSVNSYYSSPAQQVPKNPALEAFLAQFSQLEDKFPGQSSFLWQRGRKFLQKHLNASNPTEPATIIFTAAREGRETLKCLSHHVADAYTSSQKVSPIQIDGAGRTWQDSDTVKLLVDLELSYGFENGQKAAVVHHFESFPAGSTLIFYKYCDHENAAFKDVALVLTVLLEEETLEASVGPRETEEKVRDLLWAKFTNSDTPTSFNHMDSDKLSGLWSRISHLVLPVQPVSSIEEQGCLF
A short description of test [16]: optical density change of DRC41 E. coli – strain DRC41, OD650, 24 h, E. coli filamentation project, primary screen (AID 1093).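 Also: MC1000 strain lacking acrAB efflux and sulA so SOS filamentation is blocked; test concentration not given here.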 The settings on record: E. coli DRC41 growth, higher = more signal, called active from +8 up or from −8 down.
The nature of test [17]: probe aLefty2 binding to arrayed compounds – biochemical, biotinylated probe, 635/667 nm fluorescence, primary screen (AID 1094).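 Also: score merges spot fluorescence near 667 nm with spot signal-to-noise ratio.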 The settings on record: small-molecule microarray, higher = more signal.
For test [18], the system named is Noggin (protein binding on small-molecule microarray). As to the kind of experiment: small molecules binding Noggin protein – biochemical, 635/667 nm fluorescence, primary screen (AID 1095).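 Also: score merges 667 nm feature fluorescence with signal to noise over triplicate slides.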 The settings on record: 635 nm fluorescence, higher = more signal.
Test [19] has as its target Neurogenic locus notch homolog protein 3 (Homo sapiens) (UniProt Q9UM47). As to the kind of experiment: small molecules binding NOTCH3 protein – biochemical, 635/667 nm fluorescence, primary screen (AID 1096). As to conditions: small-molecule microarray, 635 nm fluorescence, higher = more signal.
The nature of test [20]: probe aEGFR binding to arrayed compounds – biochemical, biotinylated probe, 635/667 nm fluorescence, primary screen (AID 1097).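 Also: probe is a biotinylated anti-EGFR antibody binding compounds printed on slides; score combines fluorescence near 667 nm and signal to noise of each spot.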 The settings on record: small-molecule microarray, higher = more signal.

Chain of Pro-neuregulin-1, membrane-bound isoform (Homo sapiens) (Q02297 whole entry, looked up, the tested form may be a part, canonical isoform): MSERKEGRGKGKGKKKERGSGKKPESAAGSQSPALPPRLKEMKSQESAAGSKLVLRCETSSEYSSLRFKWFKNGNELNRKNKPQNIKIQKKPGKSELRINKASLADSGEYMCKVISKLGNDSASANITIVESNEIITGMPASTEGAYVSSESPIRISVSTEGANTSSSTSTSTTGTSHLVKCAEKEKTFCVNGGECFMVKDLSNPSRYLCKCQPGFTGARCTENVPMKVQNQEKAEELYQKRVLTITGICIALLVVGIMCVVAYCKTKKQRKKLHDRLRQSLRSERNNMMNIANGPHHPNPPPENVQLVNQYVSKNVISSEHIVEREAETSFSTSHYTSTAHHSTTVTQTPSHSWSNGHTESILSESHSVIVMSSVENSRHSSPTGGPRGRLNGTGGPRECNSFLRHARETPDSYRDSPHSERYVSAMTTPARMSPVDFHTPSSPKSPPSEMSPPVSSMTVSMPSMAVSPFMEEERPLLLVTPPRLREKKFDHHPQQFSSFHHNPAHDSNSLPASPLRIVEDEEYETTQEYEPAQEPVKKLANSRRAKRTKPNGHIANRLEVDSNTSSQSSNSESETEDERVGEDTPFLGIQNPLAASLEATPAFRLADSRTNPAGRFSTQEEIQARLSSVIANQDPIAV

Turning to `C=C(/C(=C/C[C@@H](OC(C)=O)c1ccc(OCCO)cc1)c1cnc2ccccc2c1)C(C)C`, the composite z-score in test [1] was -0.0854; in [2], 0.769; in [3], -0.073; in test [4] it was 0.164; in test [5] it was 0.205; in test [6], 0.213. The composite z-score in [7] was 0.946; in test [9], 0.142; in test [10], -0.0645; in test [11] it was 1.26; in [15], 1.06; in test [17], -0.197. Moreover, the composite z-score in test [18] is 0.655; in [19], 0.676; in test [20], -0.146. Further, the z-score in test [8] is -1.06 (inactive); in test [12], -0.0424 (inactive); in test [13] it was -1.56 (inactive); in test [14] it was -0.234 (inactive); in test [16], 0.762 (inactive).

With `C=CCOC(=O)[C@H]1[C@@H]2C(=O)O[C@@H](c3ccccc3)[C@@H](c3ccccc3)N2[C@@H](c2ccc(OCCOC(=O)[C@H]3C[C@H]4C(=O)N[C@@H](CC(C)C)C(=O)N4[C@H]3c3ccc(O)cc3)cc2)[C@]12C(=O)Nc1ccc(I)cc12`, the composite z-score in test [1] was -0.921; in test [2], 1.1; in test [3], -0.0355; in test [4] it was 0.69; in test [5], 0.82; in test [6], 0.731. Besides, the composite z-score was 1.34 in test [7]; -0.742 in [9]; -0.263 in [10]; 1.54 in test [11]; 2.62 in test [15]; -0.282 in test [17]. Further, the values for the composite z-score in test [18], in test [19] and in test [20] were 1.67, 1.12 and 0.0423, respectively. For the same compound, the z-score is 1.11 (inactive) in [8]; 1 (inactive) in test [12]; -1.4 (inactive) in test [13]; 0.333 (inactive) in test [14]; -1.13 (inactive) in test [16].

In the case of `CCCC[C@H]1OB(O)C[C@H]2C1=C(COc1ccccc1)C[C@H]1C(=O)N(C)C(=O)[C@H]12`, the composite z-score was -0.32 in test [1]; -0.353 in [2]; -0.085 in test [3]; 0.121 in [4]; 0.85 in test [5]; 0.0746 in test [6]. In addition, the composite z-score in [7] is 0.462; in [9], 1.2; in test [10] it was -0.0754; in test [11], -0.0361; in test [15] it was 0.265; in test [17], 0.0784. For the same compound, the composite z-score in [18] is 0.231; in test [19], 0.187; in test [20], -0.0714. Moreover, the z-score was -0.153 (inactive) in test [8]; -0.454 (inactive) in [12]; -1.03 (inactive) in test [13]; -0.861 (inactive) in test [14]; -0.632 (inactive) in test [16].

Regarding `CC(C)(C)OC(=O)CC[C@@]12N=C(c3ccc(OCCCO)cc3)O[C@@H]1c1ccccc1N(CCS(=O)(=O)c1ccccc1)C2=O`, the composite z-score was 0.742 in test [1]; 0.066 in test [2]; -0.0174 in test [3]; -0.366 in [4]; 0.893 in test [5]; 0.729 in [6]. Also, the composite z-score was 1.11 in [7]; 0.687 in test [9]; 0.0302 in test [10]; 1.07 in test [11]; 2.48 in test [15]; 0.193 in [17]. Moreover, the results for the composite z-score in [18], in test [19] and in test [20] were 0.427, 0.784 and -0.0679, respectively. Besides, the z-score in test [8] is -2.9 (inactive); in test [12], -0.0877 (inactive); in [13], 0.326 (inactive); in [14], 0.0825 (inactive); in [16], 1.68 (inactive).

`COCCOC(=O)N1C(=O)[C@@]2(c3cc(C#Cc4ccc(OC)cc4)ccc31)[C@H](C(N)=O)[C@H]1C(=O)O[C@H](c3ccccc3)[C@H](c3ccccc3)N1[C@@H]2c1ccccc1OCCO`: the composite z-score in [1] was found to be 0.214; in [2], 2.16; in [3], 0.0918; in [4], 1.11; in test [5], 1.53; in test [6], 1.64. The composite z-score in test [7] was 1.27; in test [9] it was 0.433; in [10] it was 0.0431; in [11], 1.54; in test [15], 2.33; in test [17] it was 0.306. Also, the values for the composite z-score in test [18], in [19] and in test [20] were 1.55, 1.08 and 0.245, respectively. The z-score is -1.26 (inactive) in [8]; 1.05 (inactive) in test [12]; 0.649 (inactive) in test [13]; 3.72 (inactive) in test [14]; 0.071 (inactive) in [16].
